Experimental data from ChEMBL document CHEMBL3988442, “University of Dundee, Small-Polar-MMV Screening Library” (2021).
Among all 48,000 compounds or so, about 13,000 (27%) showed an effect of 50% or more. The list shows a part of the results.

These molecules were tested on Wolbachia pipientis (assay: Anti-Wolbachia Cell-Based Screen). Conditions: 5 µM.
Assay type: functional
Set-up: scale not given: in the data most compounds retested in dose-response had high values

| SMILES | Percent Effect [%] |
| --- | --- |
| CCn1nc(C)c(C(C)NC(=O)c2cnc(N(C)C)nc2C)c1C (stereo not drawn) | 101.2 |
| CC(c1nc(C2CC2)no1)N1CCN(Cc2nnc(C3CC3)o2)CC1 (stereo not drawn) | 142.3 |
| COc1ccc(-n2ccc(C(=O)NCCN3CCCC(C)C3)n2)cc1 (stereo not drawn) | 109.8 |
| Cc1cc(C)nc(N2CCCC(Cn3cc(CN(C)C)nn3)C2)n1 (stereo not drawn) | 5.215 |
| CN(C)S(=O)(=O)N1C[C@H]2CCC[C@@]2(COc2cccnc2)C1.O=C(O)C(F)(F)F | 5.762 |
| Cc1c2c(C(F)F)cc(SCC(=O)O)nc2nn1C | 97.91 |
| CCCc1ccc(C(=O)N2CCn3c(nnc3C(C)C)C2)cc1 | 1.679 |
| CN(C)c1cc(CNCc2cccc3c2OCCO3)ccn1 | -14.59 |
| COc1ccc2nc(C3CC3)cc(C(=O)NCC(=O)N(C)C)c2c1 | -4.105 |
| CN1CCC2(CCCN(C(=O)c3cncn3C)C2)CC1.O=C(O)C(F)(F)F | -6.177 |
| O=C(O)C(F)(F)F.O=C(O)C(F)(F)F.c1cncc(C2COC3(CCN(CC4CCOCC4)CC3)C2)c1 (stereo not drawn) | 107.8 |
| Cn1cccc(NC(=O)NCCc2cccc(O)c2)c1=O | 2.871 |
| COC(=O)[C@@H]1Cc2ncn(C)c2CN1S(=O)(=O)c1cccs1 | -9.442 |
| CN1CCC(N(C)CCC(=O)N2CCC(CCc3ccccc3)CC2)C1 (stereo not drawn) | -7.751 |
| CCOc1ccc(S(=O)(=O)NCCCc2ccc(N(C)C)cc2)cc1C | 28.94 |
| CC(C)c1noc(C(C)N2CCN(Cc3ccccc3C#N)CC2)n1 (stereo not drawn) | -2.438 |
| O=C(Nc1cnccn1)[C@H]1CO[C@H]2CCN(c3ncc(F)cn3)C[C@H]2C1.O=C(O)C(F)(F)F | 104.1 |
| NC(=O)COc1ccc(CN2CCNC(C(=O)NC3CC3)C2)cc1Cl (stereo not drawn) | -45.28 |
| Cn1cc(CN2CCC[C@]3(C(=O)O)CN(c4cnccn4)CC[C@@H]23)cn1 | -2.616 |
| Cc1nc(CN(C)C2CCN(Cc3cccc4c3OCCO4)C2)no1 (stereo not drawn) | 98.62 |
| Cc1noc([C@@H]2C[C@H]3CN(CC4CCOCC4)C[C@H]3O2)n1.O=C(O)C(F)(F)F | 45.83 |
| N#Cc1cccnc1NCCC1CCN(CC(F)(F)F)CC1 | -14.98 |
| O=C(N[C@@H]1CC[C@@H](N2CCCC2)[C@@H]1O)c1cc2ccccc2[nH]1 | 132.3 |
| CC(CNc1cncc(-n2cccn2)n1)N(C)c1ccccc1 (stereo not drawn) | 0.6159 |
| CCCn1nc(-c2nc(C3CC3)no2)ccc1=O | -1.199 |
| Cc1cc(N2CCC3(CCCN(CCO)C3=O)C2)nc2cc(Cl)ccc12 (stereo not drawn) | 98.58 |
| CCS(=O)(=O)NCCNCc1ccc(Cl)c2cccnc12 | 1.555 |

| SMILES | Percent Effect [%] |
| --- | --- |
| CSCC(=O)N1CCOC(c2nc(C(C)C)n[nH]2)C1 (stereo not drawn) | 117.1 |
| COc1cccc(CN(C)C(=O)CCC(=O)c2ccccc2)c1OC | -10.25 |
| CC(C)CNC(=O)c1ccc(NC(=O)NC(C)C)cc1Cl | -2.856 |
| Cc1ccc2nc(C)cc(C(=O)NCc3csc(N(C)C)n3)c2c1 | -3.48 |
| Cc1ccc(C(N)=O)cc1NCCOc1cccc(C#N)c1 | -8.652 |
| CCO[C@@H]1CCN(C(=O)N(C)C)[C@@H]1Cc1cnn(C)c1 | 6.075 |
| O=C(CC1CCN(CCN2CCCCC2)CC1)N1CCOCC1 | -17.01 |
| O=C(c1cnc2c(cnn2C2CCCC2)c1)N1CCCSCC1 | 112.1 |
| CN(Cc1cccc(F)c1)C1CCN(CCc2ccccn2)CC1 | 5.619 |
| CC(C)c1nc(-c2cc(C(=O)NCCCO)c3ccccn23)cs1 | -2.585 |
| CCOc1cc(CNCCCn2ccnc2)cc(Cl)c1OCC | -4.315 |
| Cn1cc(-c2nc(C3CCN(S(C)(=O)=O)CC3)cc3c2ncn3C)cn1 | 6.413 |
| COc1cc(C(=O)NCCc2ccccc2OC)on1 | 0.865 |
| CSCC(=O)N1CCCC1c1noc(C2CC2)n1 (stereo not drawn) | 7.079 |
| Cc1ncccc1CNc1ccc(OCCO)nc1 | -18.76 |
| CSCCC(NC(N)=O)C(=O)Nc1ccc(-n2cccn2)nc1 (stereo not drawn) | -4.081 |
| Cc1nccnc1N1Cc2cnc(CC(C)C)nc2C1 | -0.1537 |
| CC(C)CN1CC(C(=O)NCCc2c[nH]cn2)CC1=O (stereo not drawn) | 10.41 |
| CC(=O)N(C)CC(=O)NC1(c2ccc(Cl)c(Cl)c2)CC1 | -1.911 |
| COc1cccc(COCC(=O)N2CCCC(n3cccn3)C2)c1 (stereo not drawn) | 17.54 |
| CCCn1nccc1C(=O)N1CCN(C(=O)C2CC2)[C@@H]2CS(=O)(=O)C[C@@H]21 | 17.33 |
| Cc1ccc(N2CCCC(NCc3ccc(C)o3)C2)nn1 (stereo not drawn) | 12.24 |
| O=C(c1nccc2ccccc12)N1CCCCC1Cn1cccn1 (stereo not drawn) | 116.9 |
| CC(C)Oc1ccc(NCc2ccc([S+](C)[O-])cc2)c(F)c1 (stereo not drawn) | 7.808 |
| COc1ccc2cccc(CC(=O)NCc3n[nH]c(=O)[nH]3)c2c1 | 5.869 |
| Cc1cc(C)n(CCCN(C)C(=O)CN2CC3(CCNCC3)OC2=O)n1 | -7.554 |
